Shown are actives, neighbours in structure and some others; about 1.3% of the full set was active somewhere.
Phagocytosis inh – blocks phagocytosis by macrophages. J774A.1 macrophage IgG-bead phagocytosis, imaging. inhibition, % at 5 µM. actives 0.07% (n = 110,000). AID 1029;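 active = inhibition above the mean of the plate negative controls plus 5 SD, cut at about 13% in these data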;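 also: phagocytic index as fraction of beads internalized from green versus red external bead signal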
S1P2 blocker – blocks the human S1P2 receptor. cell-based S1P2 antagonist assay, inhibition at 5 uM. inhibition, % at 5 µM. actives 0.21% (n = 97,000). AID 736; in the data active = inhibition above about 45%;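 also: CRE beta-lactamase reporter cells expressing human S1P2 stimulated with S1P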
GALR2 agonist – GALR2 (human) receptor agonism | O43603 | GALR2-expressing cells, agonist activation read-out | activation, % (concentration not given with the values) | actives 0.48% (n = 140,000) | AID 803; in the data active = activation above about 5%, passing the limit was not always enough
Target sequence (O43603 whole entry, looked up): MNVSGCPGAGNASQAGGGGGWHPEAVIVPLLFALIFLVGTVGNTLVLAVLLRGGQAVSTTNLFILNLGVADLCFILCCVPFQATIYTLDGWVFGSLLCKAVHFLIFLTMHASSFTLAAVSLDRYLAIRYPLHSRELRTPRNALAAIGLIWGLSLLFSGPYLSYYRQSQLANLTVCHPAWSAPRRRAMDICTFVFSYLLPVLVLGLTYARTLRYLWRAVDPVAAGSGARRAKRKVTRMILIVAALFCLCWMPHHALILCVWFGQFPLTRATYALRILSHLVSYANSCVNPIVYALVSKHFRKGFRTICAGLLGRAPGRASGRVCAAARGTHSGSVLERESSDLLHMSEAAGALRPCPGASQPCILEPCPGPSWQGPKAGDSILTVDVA
S1P2 agonist – agonists of human S1P2 receptor; O95136; S1P2-expressing cell line, agonist reporter read-out; activation, % at 4.5 µM; actives 0.46% (n = 97,000); AID 729; in the data active = activation above about 16%
GALR2 antag – blocks the human galanin receptor 2. O43603. inhibition, % at 4 µM. GALR2-expressing cells, antagonist mode. AID 828. actives 0.39% (n = 140,000);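 also: cells stimulated with galanin 1-16 at roughly its EC80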
GALR2 ant conf – confirmation of human galanin receptor 2 (GALR2) antagonists | shares compounds with GALR2 antag | GALR2-expressing cells, antagonist mode, inhibition | inhibition, % at 4 µM | actives 60% (n = 480) | AID 866;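 also: cells stimulated with galanin at about its EC80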
BLA inh counter – inhibits beta-lactamase reporter in GALR2 antagonist counterscreen; shares compounds with GALR2 antag; CHO NFAT-BLA reporter, beta-lactamase FRET, thapsigargin-stimulated; inhibition, % at 4.2 µM; actives 36% (n = 480);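 active = inhibition above the mean inhibition across tested compounds plus 3 SD, cut at about 27% in these data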
Hits are given with their value; 0 = inactive; - = no result shown. Rule as the data show it, unless noted: active = inhibition above about 27%; inactive = the rest.

SMILES	Phagocytosis inh	S1P2 blocker	GALR2 agonist	S1P2 agonist	GALR2 antag	GALR2 ant conf	BLA inh counter
O=[N+]([O-])c1cc(C=Nc2ccc3ccccc3c2)ccc1Br	0	-	0	-	33.0	0	0
O=C1c2cccc3c(N4CCCCC4)ccc(c23)C(=O)N1c1ccccn1	0	0	0	0	0	-	-
COc1ccc(C2(CNC(=O)c3ccc(OCC(C)C)cc3)CCOCC2)cc1	0	-	0	-	0	-	-
CC(=O)c1c(C)[nH]c(C(=O)COC(=O)CN(C)S(=O)(=O)c2ccc(Cl)cc2)c1C	0	0	0	0	0	-	-
O=C(C1CCCO1)N1CCN(C(=S)Nc2ccccc2Cl)CC1 (configuration not stated)	-	-	0	-	0	-	-
CC(=O)N1CCc2cc(S(=O)(=O)NC(Cc3ccccc3)C(=O)Nc3cc(C)ccn3)ccc21 (configuration not stated)	0	0	0	0	28.6	0	0
Cc1sc2c(c1C)c(=O)nc1scc(C)n12	-	0	0	0	0	-	-
O=C(CN1C(=O)NC2(CCc3ccccc32)C1=O)Nc1ccc(N2CCOCC2)cc1 (configuration not stated)	0	0	0	0	0	-	-
CCC(=O)c1ccc(N2CCN(C(=O)COc3ccc(F)cc3)CC2)c(F)c1	0	0	0	0	0	-	-
O=C(O)Cc1sc(N/N=C\c2ccccc2)nc1-c1ccccc1	0	-	0	-	29.0	0	0
Cc1cc(C)nc(SCc2ccc(C(=O)N/N=C/c3cccc(O)c3O)cc2)n1	0	-	0	-	28.3	0	27.8
CC(/C=N/n1c(-c2ccc(Cl)cc2)n[nH]c1=S)=C\c1ccco1	0	-	0	-	0	-	-
Cc1ccc(NC(=O)CN2C(=O)NC3(CCc4ccccc43)C2=O)cc1Cl (configuration not stated)	-	0	0	0	28.4	0	0
OCCCc1nc2n(n1)C(c1ccccc1Cl)C=C(c1cccs1)N2 (configuration not stated)	0	0	0	0	28	0	0
Cc1ccc2nc(/C(C#N)=C\c3ccc(N4CCOCC4)o3)[nH]c2c1	-	0	0	0	28.6	0	0
CCCNC(=O)c1ccc2c(c1)ncn2-c1ccccc1OC	0	-	0	-	27.9	0	0
CCS(=O)(=O)c1c([N+](=O)[O-])ncn1C	0	-	0	-	28.1	0	0
COc1cc(CCN2C(=O)c3cccc4cccc(c34)C2=O)c(S(=O)(=O)N2CCC(C)CC2)cc1OC	0	-	0	-	0	-	-
COc1ccc(-c2cc(C(F)(F)F)nc(-n3ccnc3C)n2)cc1	0	-	0	-	0	-	-
Cc1c(C(=O)Nc2cccc(Cl)c2)c2ccccn2c1CCc1ccncc1	0	-	0	-	32.9	0	0
CC1(C)CC(=O)/C(=C\c2cccc([N+](=O)[O-])c2)C(C)(C)N1	0	-	0	-	27.3	33.9	0
Brc1ccc2[nH]c3c(N4CCc5ccccc5C4)ncnc3c2c1	0	0	0	0	0	-	-
COc1cc2c(cc1NC(=O)CSc1nc3ccc(C)cc3[nH]1)oc1ccccc12	0	-	0	-	0	-	-
FC(F)(F)c1cc(C(F)(F)F)c2ccc(N3CCN(c4ccc(Cl)cc4)CC3)nc2n1	-	0	0	0	0	-	-
CS(=O)(=O)N(CC(=O)N1CCC(C(N)=O)CC1)c1ccc(Cl)c(C(F)(F)F)c1	0	0	0	0	0	-	-
SMILES	Phagocytosis inh	S1P2 blocker	GALR2 agonist	S1P2 agonist	GALR2 antag	GALR2 ant conf	BLA inh counter
COC(=O)[C@H](Cc1ccccc1)NC(=O)O[C@@H]1C(=O)c2cc(Br)ccc2O[C@H]1c1cccc(OC)c1	-	-	0	-	0	-	-
COc1cc(CSc2nnnn2-c2ccc(C)cc2)cc(OC)c1OC	0	-	0	-	42.9	41.2	0
Cc1ccc(/C(C#N)=C\c2ccc(N3CCOCC3)o2)cc1	0	50.6	0	0	43.9	0	0
Cc1ccc(S(=O)(=O)NC(C(=O)Oc2ccc3c(C(F)(F)F)cc(=O)oc3c2)c2ccccc2)cc1 (configuration not stated)	0	-	0	-	35	0	31
O=C(N/N=C/C(Br)=C\c1ccccc1)c1n[nH]c2c1CCC2	0	0	0	0	32.8	37.5	60.9
CCCCCCCCNc1ncnc2ccccc12	0	78	0	0	39	54	0
O=[N+]([O-])c1ccccc1N/N=C/c1c[nH]c2ccccc12	-	0	0	0	0	-	-
Cn1c(SCc2cc(=O)[nH]c3ccccc23)nnc1-c1ccc(Br)cc1	0	0	0	0	0	-	-
N#CC(C#N)=C1C=CC=CN1/C(=C\c1ccco1)C(=O)c1ccc(Cl)cc1	-	-	0	-	67.6	60.1	71.0
CCOC(=O)c1c(NC(=O)COc2cccc3c2CCN(CC)C3=O)sc2c1CCC2	0	-	0	-	0	-	-
CNc1nc2cc([N+](=O)[O-])c([N+](=O)[O-])cc2nc1NC	0	-	0	-	54.1	64.8	0
COc1ccc2[nH]c3c(NCCN(C(C)C)C(C)C)ncnc3c2c1	0	0	0	0	0	-	-
N#Cc1c(-c2ccccc2F)cc(C2CC2)nc1SCC(=O)c1cccs1	0	-	0	-	28	32	32
CC1=NOC(=O)/C1=C\c1ccc(-c2cc(Cl)ccc2Cl)o1	0	0	0	0	0	-	-
COc1ccccc1/C=N/NC(=O)CCn1cnc2ccccc21	-	-	0	-	0	-	-
CCOc1cccc(NC(=O)Cc2cccs2)c1	0	-	0	-	0	-	-
COc1cc(N2CCCC2)c(OC)cc1/C=C(/C#N)c1ccc(Br)cc1	-	0	0	0	63	0	0
COc1cccc(-n2nnnc2S(C)(=O)=O)c1	0	0	0	0	33.0	54.9	58.1
CCOCCC(=O)Nc1cc(Cl)ccc1OC	-	0	0	0	0	-	-
c1ccc(CN2CCN(C3=Nc4cccc5cccc3c45)CC2)cc1	-	0	0	0	0	-	-
CCCCCCCC(O)CC(CC1CCCCC1)C(=O)NN (configuration not stated)	0	-	0	-	0	-	-
O=C1CCN2C=Nc3cccc4ccc1c2c34	0	0	0	0	29.3	0	0
COc1ccc(NC(=O)/C(Cl)=C(/Cl)S(=O)(=O)Cc2ccccc2)cn1	-	104.0	0	0	81.7	92.0	92.0
C=C1C(=O)[C@@]23[C@H](O)C[C@@H]4C(C)(C)CC[C@H](O)[C@]4(C)[C@@H]2C[C@H](O)[C@@H]1[C@H]3O	-	-	0	-	0	-	-
O=C(CSc1nnc2ccccn12)Nc1nsc(-c2ccccc2)n1	0	-	0	-	0	-	-
SMILES	Phagocytosis inh	S1P2 blocker	GALR2 agonist	S1P2 agonist	GALR2 antag	GALR2 ant conf	BLA inh counter
O=C(/C=C/c1ccco1)Nc1sc2c(c1C(=O)O)CCC2	0	0	0	0	0	-	-
COc1cccc(CN2C(=O)c3cccc(N)c3C2=O)c1	0	-	0	-	31	0	0
CCc1ccccc1NC(=S)N1CCN(c2ccccn2)CC1	0	-	0	-	28	0	0
CC(=O)C(=Nc1ccccc1Cl)NNc1ccc(Cl)cc1	-	0	0	0	28	0	0
O=C(c1ccccn1)c1cc2ccccc2n1S(=O)(=O)c1ccccc1	0	-	0	-	0	-	-
COc1ccc(CCNc2ncnc3c2oc2ccccc23)cc1OC	-	67.2	0	0	27.5	38.1	0
O=C1NC(Nc2nccs2)(C(F)(F)F)C(=O)N1CCc1ccccc1 (configuration not stated)	0	0	0	0	0	-	-

Screening data as filed in PubChem.
